Assay results taken from PMC5540273 (PLoS ONE, 2017).

How the values were obtained:
Conditions in all cases: concentration: 1 μM, replicates: in singlicate; n = 1
[1] = system: RPS6KA4(Kin.Dom.1-N-terminal)
[2] = system: RPS6KA4(Kin.Dom.2-C-terminal)
[3] = system: RPS6KA5(Kin.Dom.1-N-terminal)
[4] = system: RPS6KA5(Kin.Dom.2-C-terminal)
[5] = system: T1, RSK1(Kin.Dom.1-N-terminal)
T1 construct: gene RPS6KA1

[6] = system: T2, RSK1(Kin.Dom.2-C-terminal)
T2 construct: gene RPS6KA1

[7] = system: T3, RSK2(Kin.Dom.1-N-terminal)
T3 construct: gene RPS6KA3

[8] = system: T4, RSK2(Kin.Dom.2-C-terminal)
T4 construct: gene RPS6KA3

[9] = system: T5, RSK3(Kin.Dom.1-N-terminal)
T5 construct: gene RPS6KA2

[10] = system: T6, RSK3(Kin.Dom.2-C-terminal)
T6 construct: gene RPS6KA2

[11] = system: T7, RSK4(Kin.Dom.1-N-terminal)
T7 construct: gene RPS6KA6

[12] = system: T8, RSK4(Kin.Dom.2-C-terminal)
T8 construct: gene RPS6KA6

[13] = system: S6K1
[14] = system: SBK1
[15] = system: SGK2
[16] = system: SGK3
[17] = system: SGK
[18] = system: SIK2
[19] = system: SIK
[20] = system: SLK
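Also: KINOMEscan kinase panel screen.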

Row | Structure (SMILES) | %Inh [1] | %Inh [2] | %Inh [3] | %Inh [4] | %Inh [5] | %Inh [6] | %Inh [7] | %Inh [8] | %Inh [9] | %Inh [10] | %Inh [11] | %Inh [12] | %Inh [13] | %Inh [14] | %Inh [15] | %Inh [16] | %Inh [17] | %Inh [18] | %Inh [19] | %Inh [20]
1 | CN1CCN(CCCNc2nccc(-c3c(-c4ccc(F)cc4)nn4cc(C(F)(F)F)ccc34)n2)CC1 [GW621581] | 10% | 0% | 26% | 0% | 0% | 44% | 0% | 17% | 10% | 0% | 0% | 80% | 1% | 8% | 0% | 0% | 12% | 70% | 0% | 42%
2 | COC(=O)Nc1nc2cc(Oc3ccc(NC(=O)Nc4cc(C(F)(F)F)ccc4F)cn3)ccc2[nH]1.Cl.Cl [GW681170] | 9% | 0% | 21% | 7% | 0% | 50% | 0% | 0% | 0% | 17% | 0% | 0% | 12% | 0% | 1% | 6% | 12% | 0% | 0% | 36%
3 | COC(=O)Nc1nc2ccc(Oc3ccc(NC(=O)Nc4cc(C(F)(F)F)ccc4F)cc3)cc2n1C.Cl [GW692089] | 6% | 0% | 0% | 0% | 0% | 0% | 40% | 0% | 0% | 0% | 0% | 0% | 1% | 4% | 0% | 20% | 8% | 0% | 1% | 49%
4 | COCCOCCOc1cc2ncc3c4ccc(C#N)cc4[nH]c3c2cc1OC | 0% | 0% | 0% | 44% | 0% | 0% | 79% | 2% | 46% | 8% | 90% | 0% | 61% | 81% | 58% | 47% | 89% | 83% | 13% | 45%
5 | Cc1cccc(NC(=O)Nc2ccc(Oc3ncnc4ccn(C)c34)cc2)c1 | 0% | 0% | 0% | 0% | 0% | 0% | 0% | 2% | 0% | 0% | 0% | 0% | 0% | 0% | 0% | 0% | 0% | 7% | 10% | 0%
6 | COc1ccc(-c2coc3ccc(-c4nnc(SCc5ccc(OC)c(C(F)(F)F)c5)o4)cc23)cc1 | 9% | 15% | 0% | 0% | 1% | 17% | 14% | 19% | 16% | 19% | 25% | 16% | 0% | 0% | 6% | 28% | 0% | 21% | 10% | 9%
7 | c1ccc(-c2cnc3nccnn23)cc1 [AH20685] | 0% | 0% | 9% | 0% | 0% | 0% | 0% | 0% | 0% | 0% | 0% | 0% | 10% | 5% | 0% | 0% | 0% | 0% | 0% | 11%
8 | COc1cc(Nc2ncc3c(C)nc(-c4cc5ccccc5[nH]4)n3n2)cc(OC)c1OC [GW869516] | 44% | 0% | 0% | 7% | 91.7% | 0% | 49% | 32% | 66% | 0% | 7% | 3% | 0% | 0% | 0% | 1% | 0% | 29% | 20% | 63%
9 | C[C@@H]1CC[C@@H](C(=O)Nc2ccccc2)CN1c1cc(-c2ccc3c(N)n[nH]c3c2)nc(N)n1 [GSK2286062] | 4% | 0% | 6% | 2% | 14% | 3% | 7% | 19% | 2% | 24% | 0% | 17% | 0% | 26% | 0% | 0% | 0% | 0% | 0% | 1%
10 | CCCCc1nn2ncccc2c1-c1ccnc(Nc2ccc(N3CCN(C)CC3)cc2)n1 [GW684941] | 8% | 0% | 0% | 43% | 0% | 31% | 71% | 20% | 5% | 0% | 0% | 82% | 0% | 30% | 0% | 0% | 24% | 84% | 83% | 69%
